Assay results taken from the supplement of paper PMC10849652.
The full data set covers some 8,800 targets. This sample favours those with a hit. About 0.5% of all pairs of compound and target were hits. Unmarked numbers belong to inactive results.

Key:
Assay in all cases: log2 fold change, soluble protein after heating vs DMSO (PISA); higher = thermal stabilisation; K562 lysate, 10 uM; active = over 0.2 and 3.5 SD of the protein, either way, in both replicates (recomputed)
[1] = compound: Cc1cn(-c2cc(NC(=O)c3ccc(C)c(Nc4nccc(-c5cccnc5)n4)c3)cc(C(F)(F)F)c2)cn1 [nilotinib]
Outline: (§1)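 Pellets of K562 cells were dounce-homogenised in PBS pH 7.4 with 1 mM MgCl2, and the crude extract was held at 1 mg/mL protein for a 30 min treatment with 10 μM compound. Aliquots were heated for 3 min over 48°C-58°C and pooled before NP-40 was added to 0.5% at 4°C. The supernatant from 21,000xg for 90 min was quantified by TMTpro 16plex LC-MS/MS with channel sums equalised. Values are reported from duplicates as log-two fold change in thermal stability relative to solvent controls.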

[2] = compound: Cc1nc(Nc2n[nH]c3c2CN(C(=O)N[C@H](CN(C)C)c2ccccc2)C3(C)C)c2sccc2n1
Outline: as §1

[3] = compound: Cc1nc(Nc2ncc(C(=O)Nc3c(C)cccc3Cl)s2)cc(N2CCN(CCO)CC2)n1 [dasatinib]
Outline: as §1

[4] = compound: Cc1ncc(-c2ccnc(Nc3ccc(S(C)(=O)=O)cc3)n2)n1C(C)C
Outline: as §1

[5] = compound: Cn1cc(-c2ccc3c(c2)CCN3C(=O)Cc2cccc(C(F)(F)F)c2)c2c(N)ncnc21
Outline: as §1

[6] = compound: Cn1cc(CNCC2CCN(c3ncc(C(=O)NO)cn3)CC2)c2ccccc21 [quisinostat]
Outline: as §1

[7] = compound: Cn1cncc1[C@@](N)(c1ccc(Cl)cc1)c1ccc2c(c1)c(-c1cccc(Cl)c1)cc(=O)n2C [tipifarnib]
Outline: as §1

[8] = compound: NC(=O)Nc1cc(-c2cccc(F)c2)sc1C(=O)N[C@H]1CCCNC1
Outline: as §1

[9] = compound: NC(=O)c1cnc(N[C@@H]2CCCC[C@@H]2N)nc1Nc1cccc(-n2nccn2)c1
Outline: as §1

[10] = compound: NC1(c2ccc(-c3nc4ccn5c(=O)[nH]nc5c4cc3-c3ccccc3)cc2)CCC1
Outline: as §1

[11] = compound: NCC(=O)Nc1ccc(-n2nc(C(F)(F)F)cc2-c2ccc3c(ccc4ccccc43)c2)cc1
Outline: as §1

[12] = compound: O=C(CCCCCCC(=O)Nc1ccccc1)NO [vorinostat]
Outline: as §1

[13] = compound: O=C(O)c1ccc2c(c1)nc(Nc1cccc(Cl)c1)c1ccncc12 [silmitasertib]
Outline: as §1

[14] = compound: O=C1NC(=O)C(c2cnc3ccccn23)=C1c1cn2c3c(cc(F)cc13)CN(C(=O)N1CCCCC1)CC2
Outline: as §1

[15] = compound: c1cn2cc(-c3ccc4cn[nH]c4c3)nc(Nc3ccc(N4CCOCC4)cc3)c2n1 [entospletinib]
Outline: as §1

UniProt Q96KF7, sequence (Q96KF7 whole entry, looked up): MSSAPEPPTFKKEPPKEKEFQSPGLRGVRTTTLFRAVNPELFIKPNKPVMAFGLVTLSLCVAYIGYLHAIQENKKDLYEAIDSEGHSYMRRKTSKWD
UniProt O43808, sequence (O43808 whole entry, looked up): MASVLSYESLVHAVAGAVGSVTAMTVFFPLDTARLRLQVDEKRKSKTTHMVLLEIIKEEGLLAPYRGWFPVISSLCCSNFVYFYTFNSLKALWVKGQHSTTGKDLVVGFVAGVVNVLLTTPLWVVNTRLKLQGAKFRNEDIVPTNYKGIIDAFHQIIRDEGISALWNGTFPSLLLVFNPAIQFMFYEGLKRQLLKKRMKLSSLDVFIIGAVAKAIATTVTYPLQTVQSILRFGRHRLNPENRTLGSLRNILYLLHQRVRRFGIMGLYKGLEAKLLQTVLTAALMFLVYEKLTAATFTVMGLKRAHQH
UniProt Q9BWW4, sequence (Q9BWW4 whole entry, looked up): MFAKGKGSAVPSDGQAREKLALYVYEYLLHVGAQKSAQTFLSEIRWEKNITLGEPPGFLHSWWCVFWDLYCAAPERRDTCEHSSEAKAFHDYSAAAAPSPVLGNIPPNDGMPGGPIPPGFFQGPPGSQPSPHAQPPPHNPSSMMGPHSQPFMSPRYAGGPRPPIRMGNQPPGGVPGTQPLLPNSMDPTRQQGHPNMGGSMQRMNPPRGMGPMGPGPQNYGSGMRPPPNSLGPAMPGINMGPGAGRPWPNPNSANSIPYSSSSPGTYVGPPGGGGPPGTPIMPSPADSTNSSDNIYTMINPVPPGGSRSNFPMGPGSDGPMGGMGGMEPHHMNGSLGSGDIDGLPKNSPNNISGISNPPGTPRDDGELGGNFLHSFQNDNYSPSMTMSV
UniProt Q9UJZ1, sequence (Q9UJZ1 whole entry, looked up): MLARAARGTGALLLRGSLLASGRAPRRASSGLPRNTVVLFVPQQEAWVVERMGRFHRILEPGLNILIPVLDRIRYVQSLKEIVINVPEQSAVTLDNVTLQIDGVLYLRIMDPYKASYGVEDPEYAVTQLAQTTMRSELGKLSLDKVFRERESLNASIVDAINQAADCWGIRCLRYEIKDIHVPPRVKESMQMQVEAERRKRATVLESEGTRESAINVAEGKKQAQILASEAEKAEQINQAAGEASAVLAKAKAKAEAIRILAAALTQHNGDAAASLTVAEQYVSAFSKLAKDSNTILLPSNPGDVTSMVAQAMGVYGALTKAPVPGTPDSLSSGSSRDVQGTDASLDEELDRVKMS
UniProt Q86US8, sequence (Q86US8 whole entry, looked up): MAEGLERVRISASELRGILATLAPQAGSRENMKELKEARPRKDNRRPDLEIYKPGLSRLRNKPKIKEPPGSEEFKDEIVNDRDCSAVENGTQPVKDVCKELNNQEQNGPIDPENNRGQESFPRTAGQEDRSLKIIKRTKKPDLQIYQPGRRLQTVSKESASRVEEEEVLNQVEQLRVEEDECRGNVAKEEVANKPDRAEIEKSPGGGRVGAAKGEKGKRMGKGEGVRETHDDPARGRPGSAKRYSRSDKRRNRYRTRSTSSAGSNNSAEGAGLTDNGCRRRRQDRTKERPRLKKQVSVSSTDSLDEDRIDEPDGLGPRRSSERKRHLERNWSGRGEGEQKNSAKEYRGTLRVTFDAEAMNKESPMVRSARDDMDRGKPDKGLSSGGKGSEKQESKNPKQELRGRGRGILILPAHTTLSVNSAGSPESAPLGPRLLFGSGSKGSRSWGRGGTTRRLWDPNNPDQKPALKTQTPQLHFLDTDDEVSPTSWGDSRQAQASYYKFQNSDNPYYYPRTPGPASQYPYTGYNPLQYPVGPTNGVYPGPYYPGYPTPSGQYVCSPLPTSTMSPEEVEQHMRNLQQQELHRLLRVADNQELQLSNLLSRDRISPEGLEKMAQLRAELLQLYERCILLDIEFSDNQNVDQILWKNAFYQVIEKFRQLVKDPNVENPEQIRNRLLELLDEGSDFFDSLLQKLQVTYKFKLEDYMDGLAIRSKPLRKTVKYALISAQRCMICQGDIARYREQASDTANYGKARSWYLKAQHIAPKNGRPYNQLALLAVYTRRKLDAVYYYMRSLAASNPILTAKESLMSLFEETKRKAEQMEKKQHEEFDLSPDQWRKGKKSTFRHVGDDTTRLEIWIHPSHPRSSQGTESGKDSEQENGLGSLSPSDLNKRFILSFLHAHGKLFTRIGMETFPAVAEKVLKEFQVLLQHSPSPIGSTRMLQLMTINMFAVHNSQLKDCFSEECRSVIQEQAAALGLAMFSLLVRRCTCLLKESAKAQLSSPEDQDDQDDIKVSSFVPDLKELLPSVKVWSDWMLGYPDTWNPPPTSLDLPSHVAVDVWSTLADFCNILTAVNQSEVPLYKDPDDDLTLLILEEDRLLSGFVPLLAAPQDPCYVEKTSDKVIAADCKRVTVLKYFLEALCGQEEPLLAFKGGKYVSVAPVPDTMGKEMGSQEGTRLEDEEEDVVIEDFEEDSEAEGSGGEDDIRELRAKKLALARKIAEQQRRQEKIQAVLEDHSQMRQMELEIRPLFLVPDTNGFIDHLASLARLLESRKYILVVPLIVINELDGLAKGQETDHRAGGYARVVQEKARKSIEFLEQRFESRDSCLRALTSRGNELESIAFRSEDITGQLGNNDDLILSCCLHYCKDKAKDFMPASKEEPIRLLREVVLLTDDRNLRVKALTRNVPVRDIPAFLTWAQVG
UniProt Q8IX90, sequence (Q8IX90 whole entry, looked up): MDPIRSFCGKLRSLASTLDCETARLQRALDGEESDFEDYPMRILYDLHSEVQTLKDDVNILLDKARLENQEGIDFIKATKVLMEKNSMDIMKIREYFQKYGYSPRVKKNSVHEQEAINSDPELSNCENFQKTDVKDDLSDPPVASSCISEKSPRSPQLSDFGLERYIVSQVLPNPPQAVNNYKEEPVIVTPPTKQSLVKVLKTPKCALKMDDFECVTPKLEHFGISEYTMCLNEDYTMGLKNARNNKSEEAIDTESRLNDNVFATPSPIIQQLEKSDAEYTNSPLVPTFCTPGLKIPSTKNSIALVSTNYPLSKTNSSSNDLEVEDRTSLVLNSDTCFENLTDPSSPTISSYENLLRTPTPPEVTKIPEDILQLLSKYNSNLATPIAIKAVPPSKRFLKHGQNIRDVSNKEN
UniProt P62316, sequence (P62316 whole entry, looked up): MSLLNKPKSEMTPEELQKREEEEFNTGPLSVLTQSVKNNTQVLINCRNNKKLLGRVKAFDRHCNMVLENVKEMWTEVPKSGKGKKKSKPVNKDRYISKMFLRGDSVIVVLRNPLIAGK
UniProt P53814, sequence (P53814 whole entry, looked up): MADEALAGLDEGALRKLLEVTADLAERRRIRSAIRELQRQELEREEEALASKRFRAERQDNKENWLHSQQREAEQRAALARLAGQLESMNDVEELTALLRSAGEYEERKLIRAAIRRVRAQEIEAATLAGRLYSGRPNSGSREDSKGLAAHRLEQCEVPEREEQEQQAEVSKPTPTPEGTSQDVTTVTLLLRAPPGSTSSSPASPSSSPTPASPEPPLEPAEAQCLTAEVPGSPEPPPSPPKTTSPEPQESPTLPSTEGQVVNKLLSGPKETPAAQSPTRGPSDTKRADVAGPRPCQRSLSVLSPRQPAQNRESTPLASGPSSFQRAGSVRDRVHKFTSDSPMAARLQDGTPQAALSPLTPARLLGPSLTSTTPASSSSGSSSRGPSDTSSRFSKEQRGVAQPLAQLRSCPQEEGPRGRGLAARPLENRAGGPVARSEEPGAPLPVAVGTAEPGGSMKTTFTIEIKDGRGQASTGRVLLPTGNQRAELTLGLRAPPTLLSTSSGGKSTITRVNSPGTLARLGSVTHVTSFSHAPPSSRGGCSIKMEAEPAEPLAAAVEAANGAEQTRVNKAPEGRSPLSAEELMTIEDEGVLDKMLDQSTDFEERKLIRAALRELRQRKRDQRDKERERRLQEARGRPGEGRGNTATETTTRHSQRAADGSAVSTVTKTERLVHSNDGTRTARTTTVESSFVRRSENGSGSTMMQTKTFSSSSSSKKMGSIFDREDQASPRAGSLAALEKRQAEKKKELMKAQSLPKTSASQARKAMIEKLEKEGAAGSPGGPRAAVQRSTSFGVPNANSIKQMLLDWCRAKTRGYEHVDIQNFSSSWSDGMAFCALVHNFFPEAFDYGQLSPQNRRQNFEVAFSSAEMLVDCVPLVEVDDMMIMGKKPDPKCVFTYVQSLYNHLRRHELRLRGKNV
UniProt Q8NEM2, sequence (Q8NEM2 whole entry, looked up): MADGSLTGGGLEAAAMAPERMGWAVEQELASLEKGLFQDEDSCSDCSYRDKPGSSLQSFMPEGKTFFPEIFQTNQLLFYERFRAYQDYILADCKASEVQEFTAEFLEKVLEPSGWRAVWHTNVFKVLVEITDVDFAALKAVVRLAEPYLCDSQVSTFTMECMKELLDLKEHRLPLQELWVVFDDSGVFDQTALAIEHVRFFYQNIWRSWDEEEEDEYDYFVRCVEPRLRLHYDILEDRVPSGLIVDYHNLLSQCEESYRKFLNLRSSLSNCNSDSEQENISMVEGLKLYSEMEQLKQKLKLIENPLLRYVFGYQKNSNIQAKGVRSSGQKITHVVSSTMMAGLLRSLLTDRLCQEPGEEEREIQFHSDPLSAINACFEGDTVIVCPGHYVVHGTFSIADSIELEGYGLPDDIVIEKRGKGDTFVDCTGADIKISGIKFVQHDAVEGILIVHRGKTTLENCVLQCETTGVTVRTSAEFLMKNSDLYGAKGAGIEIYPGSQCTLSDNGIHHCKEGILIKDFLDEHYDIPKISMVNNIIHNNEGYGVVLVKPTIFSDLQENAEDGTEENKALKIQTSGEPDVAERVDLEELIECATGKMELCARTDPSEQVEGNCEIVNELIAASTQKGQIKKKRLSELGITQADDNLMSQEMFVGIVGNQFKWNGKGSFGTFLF
UniProt Q13242, sequence (Q13242 whole entry, looked up): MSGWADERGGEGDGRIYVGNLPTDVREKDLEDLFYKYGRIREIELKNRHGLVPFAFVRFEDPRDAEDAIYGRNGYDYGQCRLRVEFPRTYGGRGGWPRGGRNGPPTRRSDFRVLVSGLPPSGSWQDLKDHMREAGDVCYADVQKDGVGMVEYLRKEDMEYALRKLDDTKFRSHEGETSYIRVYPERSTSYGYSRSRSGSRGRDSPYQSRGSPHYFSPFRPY

| Target | log2 fold change [1] | log2 fold change [2] | log2 fold change [3] | log2 fold change [4] | log2 fold change [5] | log2 fold change [6] | log2 fold change [7] | log2 fold change [8] | log2 fold change [9] | log2 fold change [10] | log2 fold change [11] | log2 fold change [12] | log2 fold change [13] | log2 fold change [14] | log2 fold change [15] |
| --- | --- | --- | --- | --- | --- | --- | --- | --- | --- | --- | --- | --- | --- | --- | --- |
| SMG6 (UniProt Q86US8) | -0.067 | 0.028 | 0.048 | 0.079 | 0.082 | -0.05 | -0.065 | 0.028 | 0.065 | 0.011 | 0.119 | -0.3 (active) | 0.015 | -0.012 | 0.024 |
| SMTN isoform 6 (UniProt P53814) | -0.011 | 0.134 | -0.055 | -0.022 | 0.031 | -0.065 | -0.019 | 0.021 | -0.005 | 0.089 | -0.021 | -0.088 | -0.007 | -0.034 | 0.013 |
| SNW1 (UniProt Q13573) | 0.002 | -0.009 | 0.024 | -0.036 | -0.015 | 0.012 | 0.009 | -0.016 | -0.01 | -0.01 | 0.011 | 0.224 (active) | -0.003 | -0.012 | 0.009 |
| SMC4 (UniProt Q9NTJ3) | -0.01 | 0.009 | -0.03 | 0.016 | 0.003 | -0.014 | -0.003 | 0.027 | 0.009 | -0.023 | 0.013 | -0.296 (active) | 0.011 | -0.015 | 0.009 |
| STOML2 (UniProt Q9UJZ1) | -0.017 | -0.01 | 0.004 | 0.017 | -0.001 | 0.035 | 0.005 | 0.018 | 0.002 | -0.003 | 0.03 | 0.129 | -0.021 | 0.028 | 0.011 |
| SRSF9 (UniProt Q13242) | 0.02 | 0.01 | -0.079 | 0.02 | -0.005 | 0.008 | 0.047 | -0.012 | 0.029 | -0.002 | -0.182 | -0.113 | 0.069 | -0.035 | 0.007 |
| SHCBP1 (UniProt Q8NEM2) | -0.051 | -0.024 | -0.071 | -0.043 | 0.026 | -0.019 | -0.035 | -0.009 | -0.019 | -0.016 | 0.02 | -0.37 (active) | 0.04 | -0.009 | -0.013 |
| SMG1 (UniProt Q96Q15) | -0.029 | 0.026 | -0.021 | 0.038 | 0.006 | -0.05 | -0.028 | 0.061 | 0 | -0.032 | 0.005 | -0.348 (active) | 0.011 | -0.006 | -0.007 |
| SPATS2 (UniProt Q86XZ4) | -0.069 | 0.042 | -0.073 | 0.074 | -0.03 | 0.144 | 0.013 | -0.107 | -0.005 | -0.013 | -0.047 | -0.507 (active) | 0.002 | -0.049 | 0.176 |
| SLC12A6 (UniProt Q9UHW9) | -0.004 | 0 | 0.024 | -0.066 | -0.003 | -0.013 | 0.012 | -0.001 | -0.022 | 0.026 | 0.009 | 0.15 | -0.045 | 0.003 | 0.013 |
| SKA3 (UniProt Q8IX90) | -0.046 | -0.018 | -0.028 | 0.023 | 0.002 | -0.093 | -0.02 | 0.044 | 0.034 | -0.004 | -0.007 | -0.247 (active) | 0 | -0.022 | 0.006 |
| SLC25A17 (UniProt O43808) | -0.049 | 0.006 | 0.01 | 0.032 | 0.023 | -0.125 | -0.068 | 0.028 | 0.038 | -0.026 | 0.021 | 0.015 | -0.026 | -0.033 | -0.027 |
| SUZ12 (UniProt Q15022) | 0.03 | -0.025 | 0.037 | -0.013 | -0.008 | -0.005 | 0.016 | -0.007 | -0.013 | -0.026 | -0.064 | -0.156 | 0.023 | 0.021 | 0.043 |
| SMIM8 (UniProt Q96KF7) | 0.059 | -0.018 | 0.032 | 0.055 | -0.023 | 0.084 | -0.033 | -0.02 | -0.045 | -0.013 | -0.007 | 0.092 | -0.022 | -0.029 | -0.046 |
| STK26 (UniProt Q9P289) | -0.033 | 0.25 (active) | 0.102 | 0.044 | 0.029 | -0.035 | -0.013 | 0.104 | 0.002 | -0.008 | -0.027 | -0.032 | 0.035 | -0.045 | -0.026 |
| SNRPD2 (UniProt P62316) | 0.014 | 0.015 | 0.024 | 0.015 | -0.02 | 0.007 | 0.014 | -0.027 | 0 | -0.002 | 0 | 0.147 | -0.021 | 0.015 | 0.001 |
| TANK (UniProt Q92844) | -0.067 | 0.461 (active) | 0.069 | 0.04 | 0.088 | -0.053 | -0.071 | 0.161 | 0.042 | 0.01 | 0.041 | -0.102 | 0.124 | 0.071 | 0.132 |
| SH3BGRL2 (UniProt Q9UJC5) | -0.001 | -0.001 | 0.077 | -0.019 | -0.033 | -0.029 | 0.013 | 0.009 | -0.04 | 0.032 | -0.003 | 0.153 | -0.011 | 0.099 | 0.04 |
| SSBP3 (UniProt Q9BWW4) | -0.005 | 0.061 | -0.015 | 0.014 | 0.016 | 0.018 | 0.028 | -0.035 | -0.029 | -0.097 | -0.085 | 0.061 | -0.005 | 0.088 | 0.009 |
| SLC7A5 (UniProt Q01650) | 0.022 | 0.008 | 0.055 | 0.014 | 0.008 | -0.106 | 0.003 | 0 | -0.029 | -0.003 | 0.034 | 0.109 | -0.04 | 0.013 | 0.03 |
| SMC3 (UniProt Q9UQE7) | 0 | -0.01 | 0.024 | 0.013 | 0.024 | 0.023 | 0.002 | 0 | -0.003 | 0.016 | -0.023 | 0.06 | -0.009 | -0.017 | 0.012 |
